# ABHD5 PLIN5 PPI = ABHD5-PLIN5 protein interaction inhibition; Split G. princeps luciferase complementation, luminescence, 4 h; Q00G26+Q8WTS1; inhibition, % at 4 µM; hit rate 0.78% among 360,000;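 active = inhibition above the mean inhibition across every tested compound plus 3 SD, cut at about 22% in these data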;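 note: 0% = DMSO only wells and the 100% control is not disclosed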
# Rtt109 Vps75 = inhibitors of Candida albicans Rtt109/Vps75 histone acetyltransferase | purified Rtt109/Vps75, ThioGlo CoA-SH fluorescence, 4 h | inhibition, % at 34.9 µM | hit rate 0.16% among 330,000;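 active = inhibition of at least 50% in every replicate; inconclusive = best replicate reaches 50% inhibition but some replicates fall short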
# Cardio protect = modulators protecting cardiomyocytes from myocardial damage. protection from H2O2 cell death, % at 20 µM. AID 588492. H9c2 cardiomyocytes, H2O2 injury protection, ATPLite, 2 h. hit rate 0.63% among 360,000;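 active = compounds giving at least 50% protection of heart cells from peroxide-induced death in the single-dose screen, raw or plate-pattern-corrected value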;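 note: 0% = DMSO wells with peroxide and 100% = DMSO wells without peroxide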
# HGIII-sPLA2 inh = Inhibits HGIII-sPLA2 liposome hydrolysis, primary screen. Q9NZ20. inhibition, % at 12.2 µM. QFRET BODIPY PC-A2 liposome hydrolysis, fluorescence. AID 743126. hit rate 0.56% among 370,000;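 active = inhibition above mean plus 3 SD of compounds lying within the high and low control bounds, cut at about 19% in these data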;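 note: 0% = median of test compound wells and 100% = no enzyme DMSO wells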
# DAGLB inhibitor = diacylglycerol lipase beta (human) inhibition. Q8NCG7. HEK293T DAGLB membrane lysate, EnzChek fluorogenic substrate. inhibition, % at 5.17 µM. hit rate 0.059% among 340,000. AID 504411; in the data active = inhibition above about 34%;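 note: 0% = enzyme with vehicle and 100% = wells lacking enzyme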
# Myeloid diff MLP = compounds promoting myeloid differentiation; ER-HoxA9 myeloid progenitors, lysozyme-GFP differentiation, flow cytometry; calls only at 10 µM; hit rate 1% among 360,000;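 active = normalized GFP-positive differentiation at or above the plate's own cutoff, the solvent-only control mean plus 3 SD; inconclusive = no clear call, values can overlap the other calls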;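 note: cells exposed to compound for four days before flow analysis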
# ABHD5 PLIN5 conf = ABHD5-PLIN5 interaction inhibition, confirmed; biochemical ABHD5-PLIN5 interaction, luminescence; hit rate 67% among 2,200; shares compounds with ABHD5 PLIN5 PPI; inhibition, % at 4 µM; in the data active = inhibition above about 23%;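 note: 0% = DMSO vehicle wells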
# HNF4 split-luc = counter-screen for ABHD5-PLIN5 inhibitors: HNF4 split-luciferase; shares compounds with ABHD5 PLIN5 PPI; HNF4 dimerization, luminescence, biochemical; inhibition, % at 4 µM; hit rate 77% among 2,200;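 active = mean inhibition across replicate wells exceeding the computed hit threshold, cut at about 13% in these data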;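 note: light from luciferase halves that rejoin when HNF4 fusion proteins dimerize; 0% = DMSO only wells and the 100% control is not given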
# The depositor's hits bear a star; i = inactive; ? = inconclusive; . = no result shown; ! = not active in a repeat. Most compounds without a hit are left out; they make up all but 2.9% or so of the library.
SMILES,ABHD5 PLIN5 PPI,Rtt109 Vps75,Cardio protect,HGIII-sPLA2 inh,DAGLB inhibitor,Myeloid diff MLP,ABHD5 PLIN5 conf,HNF4 split-luc
CCCOn1c(OCC(C)C)nc2ccccc2c1=O,-2,10,6,-4,-12,i,.,.
CCN(CC)C(=O)N1CCN(C)CC1,38*,-7,13,15,1,i,80*,37*
COc1ccc(CSC(=N)N)cc1[N+](=O)[O-],-6,?,8,8,-3,i,.,.
O=C(CSc1nnc(-c2ccccc2)n1-c1ccc(Cl)cc1)NN=Cc1c[nH]c2ccccc12,.,.,.,-22,.,.,.,.
O=C(Cn1c(C(F)(F)F)nc2ccccc21)c1ccc(Cl)cc1,-2,-3,-10,-4,-3,i,.,.
CCCCCCCCCC[n+]1cccc2c3ccccc3ccc21,27*,?,-33,6,8,.,18,5
NC(=O)C1=C(c2ccccc2)c2ccccc2C1=O,74*,5,55*,3,7,i,93*,94*
C/C(=N\NC(=O)Cn1ccc(C(F)(F)F)n1)c1ccc(N2CCOCC2)cc1,-5,-5,1,0,-5,i,.,.
O=C(C=Cc1ccccc1)c1c[nH]c2ccccc2c1=O,27*,4,-4,-9,2,?,74*,63*
CNC(=S)Nc1cccc(S(=O)(=O)NC2=NCCC2)c1,1,4,-8,7,0,i,.,.
O=C(CCc1nnc2ccc(N3CCCCC3)nn12)NCC1CCN(Cc2ccc(F)cc2)CC1,4,-4,-3,8,0,i,.,.
O=C(NCc1ccccc1)C(c1cccc2ccccc12)n1c(=O)c(-c2ccco2)nc2ccccc21 (stereo unspecified),58*,.,.,1,.,i,97*,34*
N#Cc1cc(Oc2cccc3cccnc23)c(-n2nnc3ccccc32)cc1C#N,69*,-8,-2,3,6,i,13,50*
N#C/C(=C\c1c(F)cccc1Cl)C(=O)NC1CC1,23*,4,0,1,0,.,30*,21*
Cc1ccc2nc(N(CCCN(C)C)C(=O)COc3ccc(Cl)cc3)sc2c1,26*,-2,-16,-22,-1,i,16,0
O=C(NCc1ccccc1)C(CCc1ccccc1)n1c(=O)c(-c2ccccc2)nc2ccccc21 (stereo unspecified),38*,.,.,-6,.,i,41*,28*
Cc1cccc(OCCCC(=O)Nc2ccc(S(=O)(=O)Nc3ncccn3)cc2)c1C,-10,-5,0,-16,2,i,.,.
O=C(NC1CCCC1)[C@@H]1CCCN1C(=O)[C@@H](NC(=O)N1CCOCC1)c1ccccc1,.,.,.,3,.,.,.,.
Cc1ccccc1NC(=O)C(=Cc1ccc(C(=O)O)cc1)C(=O)Nc1ccccc1C,27*,-4,-6,-11,7,i,65*,45*
CCN(c1ccccc1)S(=O)(=O)c1cc(C(=O)NCc2ccco2)ccc1C,27*,-1,-4,-8,-5,i,13,14*
CCC(C)C(NC(=O)OC(C)(C)C)C(=O)NC(Cc1ccccc1)C(=O)OC (stereo unspecified),-1,-9,5,1,0,.,.,.
Cc1c(Oc2ccc(C(F)(F)F)cc2[N+](=O)[O-])ccc2c3c(c(=O)oc12)CCC3,4,-3,-5,-3,0,i,.,.
Cc1cc(N2CCOCC2)ccc1/C=C\[N+](=O)[O-],77*,-3,-10,12,2,i,97*,99*
CCOC(=O)Cc1csc(NC(=O)NC2(C(F)(F)F)Oc3ccc(Cl)cc3O2)n1 (stereo unspecified),25*,-23,62*,5,0,i,54*,60*
CCCC(=O)N1CCN(c2ccc(NC(=O)c3cc4ccccc4o3)cc2Cl)CC1,-4,11,0,-24,-1,i,.,.
SMILES,ABHD5 PLIN5 PPI,Rtt109 Vps75,Cardio protect,HGIII-sPLA2 inh,DAGLB inhibitor,Myeloid diff MLP,ABHD5 PLIN5 conf,HNF4 split-luc
Cc1onc(-c2ccccc2)c1C(=O)NC(=S)NNC(=O)c1ccc(O)cc1,-17,14,34,9,1,i,.,.
COc1ccc(N2C(=O)CC(Sc3nnc(-c4ccccc4)o3)C2=O)cc1 (stereo unspecified),43*,6,-23,-7,3,i,55*,83*
Cc1ccc(-c2cc(NC=O)c3ncc(-c4cccc(C(=O)N(C)C)c4)n3c2)cc1,2,.,11,-4,.,i,.,.
CC(C)NC(=O)C1(C)CN(S(C)(=O)=O)CC(=O)N1CCOc1ccccc1 (stereo unspecified),-1,.,.,1,.,i,.,.
CC(C)NC(=S)N/N=C1\CCCc2ccccc21,-4,4,-4,11,0,i,.,.
CN(NC(=O)c1ccccc1F)c1ccc([N+](=O)[O-])cn1,-20,8,7,0,0,i,.,.
CC1CCCCN1Cc1c(C#N)c2ccccc2n1C (stereo unspecified),-2,-5,-1,-2,-5,i,.,.
CCN(CC)CCC(C)OC(c1ccccc1)c1ccccc1 (stereo unspecified),24*,1,-7,2,2,i,77*,31*
COc1cc(/C=C/C(=O)c2ccc(C)cc2)ccc1OCC#N,45*,-9,-1,-22,1,?,72*,54*
Cc1ccc2nc(-c3ccco3)c(CC3CCCCC3)n2c1,35*,.,1,.,.,i,17,22*
CC1CN(c2cc(=O)n(-c3ccccc3)c(=O)[nH]2)CC(C)O1 (stereo unspecified),36*,3,10,1,1,i,3,0
O=C(C[n+]1cccc(NC(=O)c2ccccc2)c1)c1ccc(NC(=O)c2ccccc2)cc1,24*,6,-6,-23,1,i,14,-2
Cc1ccc2nc(-c3ccc(NC(=O)CN4CCN(C(=O)c5ccco5)CC4)cc3)sc2c1,27*,.,-4,-18,2,i,20,7
COc1ccc(OC)c(C(=O)/C=C/c2cccnc2)c1,39*,3,-4,-3,-1,i,61*,63*
COc1cc(C(=O)/C=C/c2cccnc2)ccc1O,24*,?,0,4,-2,i,61*,55*
CCOC(=O)C1CCN(C(=O)C(C)Oc2ccc(C(=O)c3ccccc3)cc2)CC1 (stereo unspecified),-10,-18,1,3,0,i,.,.
COc1ccccc1N1CCN(C(=O)c2sc3ncnc(N4CCN(c5ccccn5)CC4)c3c2C)CC1,-9,4,22,.,3,i,.,.
Cc1ccc2sc(N(CCCN(C)C)C(=O)CN3C(=O)c4ccccc4C3=O)nc2c1C,31*,-9,14,-20,0,i,23*,.
CCNC(=S)NNC(=O)c1ccccn1,6,8,16,4,-1,i,.,.

# High-throughput results deposited in PubChem by several laboratories.
